Assay results published in PubChem BioAssay AID1745853 (National Center for Advancing Translational Sciences (NCATS), 2022).
Several values for one entry are separate records, joined by “and”; a condition that tells them apart may be missing. Equal entries are not always repeated. Hit rate of the full screen: of about 25,000 compounds, about 970 (3.9%) were called active. Roughly 8% stayed inconclusive and do not appear here. The rule behind the calls is not given here. The entries come from a sample that favours actives as a whole. Some compounds were tested as several samples or in several runs, with calls that do not always agree.

Assays:
Assay in all cases: Primary Screen for Target Class Profiling of Small Molecule Inhibitors of Methyltransferases
[1] = biological target: Catechol O-methyltransferase (Homo sapiens) (UniProt P21964); conditions: purified enzyme, MTase-Glo SAH luminescence; activity change, negative = inhibition: at 40 µM, stronger effect = lower value; outcome: 40 uM
Summary of the method: (§1)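 Each enzyme was reacted with SAM and its substrate, with compounds tested once at 40 uM; SAH formed was read by MTase-Glo luminescence.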

[2] = biological target: Glycine N-methyltransferase (Homo sapiens) (UniProt Q14749); conditions: purified enzyme, MTase-Glo SAH luminescence; measured here: GNMT inhibition; at 40 µM; stronger effect = lower value
Summary of the method: as §1

[3] = biological target: Guanidinoacetate N-methyltransferase (Homo sapiens) (UniProt Q14353); conditions: purified enzyme, MTase-Glo SAH luminescence; measured here: GAMT inhibition; at 40 µM; stronger effect = lower value
Summary of the method: as §1

[4] = biological target: Histamine N-methyltransferase (Homo sapiens) (UniProt P50135); conditions: purified enzyme, MTase-Glo SAH luminescence; measured here: HNMT inhibition; at 40 µM; stronger effect = lower value
Summary of the method: as §1

[5] = biological target: Nicotinamide N-methyltransferase (Homo sapiens) (UniProt P40261); conditions: purified enzyme, MTase-Glo SAH luminescence; measured here: NNMT inhibition; at 40 µM; stronger effect = lower value
Summary of the method: as §1

[6] = biological target: Phenylethanolamine N-methyltransferase (Homo sapiens) (UniProt P11086); conditions: purified enzyme, MTase-Glo SAH luminescence; measured here: PNMT inhibition; at 40 µM; stronger effect = lower value
Summary of the method: as §1
% is set by controls: 0 for no effect and ±100 for the full control effect.

Histamine N-methyltransferase (Homo sapiens), sequence (P50135 whole entry, looked up): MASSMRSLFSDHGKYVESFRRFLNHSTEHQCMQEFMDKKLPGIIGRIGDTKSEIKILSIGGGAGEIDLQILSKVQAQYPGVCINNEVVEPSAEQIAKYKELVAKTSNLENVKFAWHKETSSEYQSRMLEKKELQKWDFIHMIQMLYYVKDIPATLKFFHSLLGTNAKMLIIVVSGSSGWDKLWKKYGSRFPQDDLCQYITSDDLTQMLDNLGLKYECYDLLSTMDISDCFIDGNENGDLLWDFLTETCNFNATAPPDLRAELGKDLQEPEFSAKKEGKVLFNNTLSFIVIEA
Glycine N-methyltransferase (Homo sapiens), sequence (Q14749 whole entry, looked up): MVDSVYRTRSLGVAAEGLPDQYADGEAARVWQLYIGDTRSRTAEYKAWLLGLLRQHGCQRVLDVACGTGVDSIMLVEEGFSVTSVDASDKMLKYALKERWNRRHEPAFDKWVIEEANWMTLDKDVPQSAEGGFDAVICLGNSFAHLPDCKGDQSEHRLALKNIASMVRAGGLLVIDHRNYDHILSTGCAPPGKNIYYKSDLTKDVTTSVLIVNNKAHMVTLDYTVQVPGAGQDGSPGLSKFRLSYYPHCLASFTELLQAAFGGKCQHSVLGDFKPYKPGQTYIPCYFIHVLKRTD
Nicotinamide N-methyltransferase (Homo sapiens), sequence (P40261 whole entry, looked up): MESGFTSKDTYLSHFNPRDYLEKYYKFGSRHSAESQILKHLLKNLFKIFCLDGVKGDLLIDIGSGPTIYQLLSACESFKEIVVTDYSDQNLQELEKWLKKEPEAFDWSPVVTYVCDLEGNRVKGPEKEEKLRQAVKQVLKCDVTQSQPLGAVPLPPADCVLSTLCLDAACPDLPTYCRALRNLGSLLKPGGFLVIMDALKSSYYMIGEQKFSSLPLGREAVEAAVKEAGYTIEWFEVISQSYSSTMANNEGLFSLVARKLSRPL
Catechol O-methyltransferase (Homo sapiens), sequence (P21964 whole entry, looked up): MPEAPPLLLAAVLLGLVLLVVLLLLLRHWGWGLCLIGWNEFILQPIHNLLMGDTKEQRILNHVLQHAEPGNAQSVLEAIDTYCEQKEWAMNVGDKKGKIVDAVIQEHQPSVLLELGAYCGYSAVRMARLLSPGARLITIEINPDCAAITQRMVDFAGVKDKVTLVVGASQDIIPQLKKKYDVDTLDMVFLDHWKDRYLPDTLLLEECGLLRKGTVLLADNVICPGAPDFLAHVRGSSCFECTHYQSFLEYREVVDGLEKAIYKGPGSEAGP
Phenylethanolamine N-methyltransferase (Homo sapiens), sequence (P11086 whole entry, looked up): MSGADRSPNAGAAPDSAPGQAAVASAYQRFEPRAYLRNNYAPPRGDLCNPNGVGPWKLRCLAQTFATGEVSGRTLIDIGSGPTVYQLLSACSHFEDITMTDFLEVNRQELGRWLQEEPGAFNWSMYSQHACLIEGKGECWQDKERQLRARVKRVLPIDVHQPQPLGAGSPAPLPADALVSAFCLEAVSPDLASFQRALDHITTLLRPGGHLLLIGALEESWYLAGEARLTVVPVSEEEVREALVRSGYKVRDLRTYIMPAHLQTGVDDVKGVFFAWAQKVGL

CN(Cc1cc(C2CC2)n[nH]1)C(=O)C(c1ccc(F)cc1)N(C)C (stereo not given)
activity change, negative = inhibition [1]: 3.85% (inactive)
activity change, negative = inhibition [2]: 1.91%
activity change, negative = inhibition [3]: -0.305%
activity change, negative = inhibition [4]: 1.69%
activity change, negative = inhibition [5]: 0.211%
activity change, negative = inhibition [6]: 2.27%

COc1ccc(-c2ncc3c(n2)OCCN(Cc2ccccc2)C3=O)cn1
activity change, negative = inhibition [1]: -3.7% (inactive)
activity change, negative = inhibition [2]: -12%
activity change, negative = inhibition [3]: -5.92%
activity change, negative = inhibition [4]: -5.55%
activity change, negative = inhibition [5]: -19.1%
activity change, negative = inhibition [6]: -28.2%

CCCC1c2ccc(C)n2CCN1C(=O)Nc1ccc(OCC)cc1 (stereo not given)
activity change, negative = inhibition [1]: 1.32% (inactive)
activity change, negative = inhibition [2]: 1.56%
activity change, negative = inhibition [3]: 0%
activity change, negative = inhibition [4]: -0.12%
activity change, negative = inhibition [5]: 2.78%
activity change, negative = inhibition [6]: 1.21%

CCCn1c(=O)c2cc(Cl)ccc2n2c(SCC(=O)Nc3cccc(Cl)c3)nnc12
activity change, negative = inhibition [1]: -3.39% (inactive)
activity change, negative = inhibition [2]: -7.66%
activity change, negative = inhibition [3]: -0.122%
activity change, negative = inhibition [4]: 1.87%
activity change, negative = inhibition [5]: -14%
activity change, negative = inhibition [6]: -4.95%

CCOc1ccc(CN2C(=O)c3cc(C(C)(C)C)nn3CC2(C)C(=O)NC2CCCCCC2)cc1 (stereo not given)
activity change, negative = inhibition [1]: -0.389% (inactive)
activity change, negative = inhibition [2]: -3.62%
activity change, negative = inhibition [3]: 4.61%
activity change, negative = inhibition [4]: -1.08%
activity change, negative = inhibition [5]: -2.24%
activity change, negative = inhibition [6]: -3.09%

COC(=O)C(C)C1CCC2(C)C(=O)C=CC(C)(O)C2C1O (stereo not given)
activity change, negative = inhibition [1]: -21.2% (inactive)
activity change, negative = inhibition [2]: 0.317%
activity change, negative = inhibition [3]: 3.5%
activity change, negative = inhibition [4]: 4.59%
activity change, negative = inhibition [5]: -8.83%
activity change, negative = inhibition [6]: 5.47%

CCCn1c(=O)c2ccc(C(=O)NC(C)CC)cc2n2c(=O)n(CC(=O)Nc3cc(C)cc(C)c3)nc12 (stereo not given)
activity change, negative = inhibition [1]: 4.21% (inactive)
activity change, negative = inhibition [2]: 2.22%
activity change, negative = inhibition [3]: 5.41%
activity change, negative = inhibition [4]: 6.27%
activity change, negative = inhibition [5]: 0.889%
activity change, negative = inhibition [6]: 3.91%

CCNC(=O)N1CC[C@H]2CC(=O)N(Cc3cccnc3)CC[C@H]2C1
activity change, negative = inhibition [1]: -8.99% (inactive)
activity change, negative = inhibition [2]: -6.64%
activity change, negative = inhibition [3]: -7.68%
activity change, negative = inhibition [4]: -5.27%
activity change, negative = inhibition [5]: -14.8%
activity change, negative = inhibition [6]: -11.5%

Cc1ccc(Cn2c(=O)c3ccccc3n3c(CCC(=O)NCc4ccc5c(c4)OCO5)nnc23)cc1
activity change, negative = inhibition [1]: -5.97% (inactive)
activity change, negative = inhibition [2]: -13.5%
activity change, negative = inhibition [3]: 2.22%
activity change, negative = inhibition [4]: -2.65%
activity change, negative = inhibition [5]: -2.38%
activity change, negative = inhibition [6]: -7.16%

COc1cccc(-c2nnc3n(CCc4ccccc4)c(=O)c4ccccc4n23)c1O
activity change, negative = inhibition [1]: 0.892% (inactive)
activity change, negative = inhibition [2]: -4.84%
activity change, negative = inhibition [3]: 0.066%
activity change, negative = inhibition [4]: 2.53%
activity change, negative = inhibition [5]: -3.08%
activity change, negative = inhibition [6]: 0.274%

CN(C)c1cc2c(Nc3ccc4c(cnn4Cc4ccccc4)c3)ncnc2cn1
activity change, negative = inhibition [1]: -13.2% (active) and -7.52% (inactive)
activity change, negative = inhibition [2]: -7.53% and -14.5%
activity change, negative = inhibition [3]: 10.1% and 6.13%
activity change, negative = inhibition [4]: 1.63% and -3.02%
activity change, negative = inhibition [5]: -17% and -13.5%
activity change, negative = inhibition [6]: -62.6% and -40%

O=C1NC(=NC2CCCC2)C2(CCCN([S+](=O)([O-])c3ccccc3)C2)N1c1cccnc1 (stereo not given)
activity change, negative = inhibition [1]: -0.276% (inactive)
activity change, negative = inhibition [2]: -3.99%
activity change, negative = inhibition [3]: -4.94%
activity change, negative = inhibition [4]: -1.01%
activity change, negative = inhibition [5]: -11%
activity change, negative = inhibition [6]: -21.7%

CN(CCc1ccccn1)c1ncccc1CNC(=O)C1CCc2ccccc21 (stereo not given)
activity change, negative = inhibition [1]: -4.9% (inactive)
activity change, negative = inhibition [2]: -5.71%
activity change, negative = inhibition [3]: -6.23%
activity change, negative = inhibition [4]: -3.62%
activity change, negative = inhibition [5]: -10.6%
activity change, negative = inhibition [6]: -5.62%

Cc1cccc(-c2nnn3c2nc(N2CCC(C)CC2)c2ccccc23)c1
activity change, negative = inhibition [1]: -0.09% (inactive)
activity change, negative = inhibition [2]: -5.45%
activity change, negative = inhibition [3]: 0.818%
activity change, negative = inhibition [4]: 1.53%
activity change, negative = inhibition [5]: -1.89%
activity change, negative = inhibition [6]: -5.11%

COc1cc(NC(=O)Nc2cccc(CNC(=O)O[C@H]3CCOC3)c2)ccc1-c1cnco1
activity change, negative = inhibition [1]: -2.73% (active)
activity change, negative = inhibition [2]: -16.2%
activity change, negative = inhibition [3]: 1.61%
activity change, negative = inhibition [4]: -89.1%
activity change, negative = inhibition [5]: -22.8%
activity change, negative = inhibition [6]: -6.4%

O=C(Nc1ccccc1Cl)N1CCn2cccc2C1Cc1ccccc1 (stereo not given)
activity change, negative = inhibition [1]: 8.91% (inactive)
activity change, negative = inhibition [2]: -4.49%
activity change, negative = inhibition [3]: 0%
activity change, negative = inhibition [4]: 0.539%
activity change, negative = inhibition [5]: -1.29%
activity change, negative = inhibition [6]: 1%

O=C(NCc1ccc2c(c1)OCO2)c1sc(=S)n2c1[nH]c(=O)c1ccccc12
activity change, negative = inhibition [1]: -20.2% (active)
activity change, negative = inhibition [2]: -52.7%
activity change, negative = inhibition [3]: 0%
activity change, negative = inhibition [4]: -2.67%
activity change, negative = inhibition [5]: -35.9%
activity change, negative = inhibition [6]: -28.2%

CCn1cc(S(=O)(=O)N2CCC(C3CCN(C(=O)NC)CC3)C2)cn1 (stereo not given)
activity change, negative = inhibition [1]: -3.73% (inactive)
activity change, negative = inhibition [2]: -4.19%
activity change, negative = inhibition [3]: -5.14%
activity change, negative = inhibition [4]: -1.51%
activity change, negative = inhibition [5]: -10.1%
activity change, negative = inhibition [6]: 9.89%

CC1CCCC(NC(=O)C2(C)Cn3c(nc4ccccc43)C(=O)N2Cc2ccc(Cl)cc2)C1C (stereo not given)
activity change, negative = inhibition [1]: 1.59% (inactive)
activity change, negative = inhibition [2]: -0.93%
activity change, negative = inhibition [3]: 1.75%
activity change, negative = inhibition [4]: 0.57%
activity change, negative = inhibition [5]: 2.43%
activity change, negative = inhibition [6]: -2.27%

COc1cc(N)c(Cl)cc1C(=O)NC[C@@H]1CCN2CCC[C@@H]12
activity change, negative = inhibition [1]: -17.2% (inactive)
activity change, negative = inhibition [2]: -4.41%
activity change, negative = inhibition [3]: -14.1%
activity change, negative = inhibition [4]: -11.2%
activity change, negative = inhibition [5]: -21.4%
activity change, negative = inhibition [6]: -18.4%

CCCS(=O)(=O)N1CCCC(Cc2noc(-c3cnccn3)n2)C1 (stereo not given)
activity change, negative = inhibition [1]: -2.88% (inactive)
activity change, negative = inhibition [2]: -4%
activity change, negative = inhibition [3]: -4.91%
activity change, negative = inhibition [4]: -0.21%
activity change, negative = inhibition [5]: -5.94%
activity change, negative = inhibition [6]: -4.02%

C/C=C\NC(=O)C1NC(=O)C(CC(N)=O)NC(=O)C(NC(=O)C(=O)C(C)CC)Cc2ccc(O)c(c2)-c2cccc3c2NC(=O)C3(O)C1O (stereo not given)
activity change, negative = inhibition [1]: -7.46% (inactive)
activity change, negative = inhibition [2]: -2.05%
activity change, negative = inhibition [3]: -15.1%
activity change, negative = inhibition [4]: -0.643%
activity change, negative = inhibition [5]: -26.2%
activity change, negative = inhibition [6]: -2.58%

CNC(=O)c1ccccc1Nc1nc(Nc2ccc(N3CCOCC3)cc2OC)ncc1Cl
activity change, negative = inhibition [1]: 1.38% (inactive)
activity change, negative = inhibition [2]: -17.4%
activity change, negative = inhibition [3]: 6.33%
activity change, negative = inhibition [4]: -0.939%
activity change, negative = inhibition [5]: -26.5%
activity change, negative = inhibition [6]: -6.85%

Cc1cc(C[C@@H]2COC[C@@H]2NC(=O)c2cccc(-n3nc(C)cc3C)c2)on1
activity change, negative = inhibition [1]: -7.5% (inactive)
activity change, negative = inhibition [2]: -5.02%
activity change, negative = inhibition [3]: -7.68%
activity change, negative = inhibition [4]: -5.59%
activity change, negative = inhibition [5]: -12.1%
activity change, negative = inhibition [6]: -25.6%

O=C(NCc1ccc(Cl)cc1)c1cc(-c2ccc[nH]2)n[nH]1
activity change, negative = inhibition [1]: -7.05% (inactive)
activity change, negative = inhibition [2]: -26.5%
activity change, negative = inhibition [3]: -7.92%
activity change, negative = inhibition [4]: -7.72%
activity change, negative = inhibition [5]: -8.3%
activity change, negative = inhibition [6]: 2.91%
